Test results reported in PubChem BioAssay AID504452 (The Scripps Research Institute Molecular Screening Center, 2011).
Activity calls are given as the source filed them. Rule as the data show it: active = activation above about 85%; inactive = the rest.

Target: Peroxisome proliferator-activated receptor gamma (Homo sapiens) (UniProt P37231)
Assay: PPARg partial agonist activation, primary screen, cell-based, luciferase reporter, luminescence (AID 504452);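 also: Cos-1 cells carrying PPARgamma and a response element luciferase reporter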
Conditions: at 5 µM, stronger effect = higher value; activation (% of full agonist control): measured here: relative to full agonist control

Peroxisome proliferator-activated receptor gamma (Homo sapiens), sequence (P37231 whole entry, looked up): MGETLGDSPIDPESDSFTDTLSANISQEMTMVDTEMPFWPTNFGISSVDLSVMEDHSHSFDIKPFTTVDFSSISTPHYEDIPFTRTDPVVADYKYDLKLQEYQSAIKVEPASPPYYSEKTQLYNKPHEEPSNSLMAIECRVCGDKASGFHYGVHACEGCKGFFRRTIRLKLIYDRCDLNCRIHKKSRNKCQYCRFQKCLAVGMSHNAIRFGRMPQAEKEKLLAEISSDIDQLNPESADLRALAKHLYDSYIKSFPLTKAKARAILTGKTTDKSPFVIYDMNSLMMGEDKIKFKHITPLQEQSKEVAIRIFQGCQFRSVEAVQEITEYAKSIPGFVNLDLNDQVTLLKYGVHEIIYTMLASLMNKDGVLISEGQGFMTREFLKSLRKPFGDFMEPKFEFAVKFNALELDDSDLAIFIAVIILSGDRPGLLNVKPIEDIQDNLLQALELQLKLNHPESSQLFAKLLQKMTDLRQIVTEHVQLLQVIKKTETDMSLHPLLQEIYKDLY

Row | Compound | activation (% of full agonist control) [%] | activation (% of partial agonist control)
1 | CC(Oc1ccc(F)cc1)C(=O)Nc1ccc(N2CCOCC2)cc1N1CCOCC1 (stereo unspecified) | 31.2 | 69.2% (inactive)
2 | O=C(Cn1c(=O)c(=O)n(Cc2ccccc2)c2ccc(Cl)cc21)NCC1CCCO1 (stereo unspecified) | 31.1 | 68.9% (inactive)
3 | O=C(CCCCCNC(=O)N1CCn2c1nc1ccccc12)N[C@H](Cc1ccccc1)C(=O)O | 27.3 | 60.5% (inactive)
4 | O=C(Nc1cc(F)ccc1F)C1CCCN(c2ncnc3c2nc2n3CCCCC2)C1 (stereo unspecified) | 32.1 | 71% (inactive)
5 | O=C1C2CCCN2c2ccc(S(=O)(=O)N3CCOCC3)cc2N1Cc1cccc(C(F)(F)F)c1 (stereo unspecified) | 32.4 | 71.8% (inactive)
6 | COc1ccc(/C=C(\NC(=O)c2ccco2)C(=O)NC(Cc2ccccc2)C(=O)O)cc1 (stereo unspecified) | 31.3 | 69.3% (inactive)
7 | N#C/C(=C\c1ccc(OCCN2CCOCC2)cc1)C(=O)Nc1ccc(S(N)(=O)=O)cc1 | 36.8 | 81.4% (inactive)
8 | CC(Oc1ccc(F)cc1)C(=O)Nc1cc(S(=O)(=O)N2CCCCC2)ccc1N1CCOCC1 (stereo unspecified) | 31.1 | 68.8% (inactive)
9 | O=C(O)CCC(=O)N1CCc2cc(S(=O)(=O)NCCc3ccc(Cl)cc3)ccc21 | 35.9 | 79.6% (inactive)
10 | CCOc1cc(C2C(C(=O)OC)=CN(Cc3ccc(Cl)cc3)C=C2C(=O)OC)ccc1O | 37.6 | 83.2% (inactive)
11 | Cc1cccc(NC(=O)CSc2nc(=O)n(CCN3CCOCC3)c3c2CCCC3)c1C | 33.1 | 73.2% (inactive)
12 | O=C(c1cccc(S(=O)(=O)Nc2ccccc2Cl)c1)N1CCN(c2ccccc2O)CC1 | 28.5 | 63.2% (inactive)
13 | Cc1nc2ccccn2c1/C(O)=C1\C(=O)C(=O)N(CCN2CCOCC2)C1c1ccncc1 (stereo unspecified) | 26.2 | 58.1% (inactive)
14 | COc1cccc(CN2CCN(Cc3ccc4c(NC(C)=O)cccc4n3)CC2CCO)c1 (stereo unspecified) | 36.5 | 80.7% (inactive)
15 | CCOC(=O)/C=c1\s/c(=C\c2ccc3cc(OC)ccc3c2)c(=O)n1CC(=O)NCC1CCCO1 (stereo unspecified) | 28.6 | 63.3% (inactive)
16 | O=C(Cc1ccccc1)n1nc(-c2ccco2)nc1SCc1ccccc1 | 37 | 81.8% (inactive)
17 | COc1ccc(CN2CCN(Cc3ccc(C)cc3)C(CCO)C2)cc1OC (stereo unspecified) | 33.7 | 74.6% (inactive)

Row | Compound | activation (% of full agonist control) [%] | activation (% of partial agonist control)
18 | COc1cccc(NS(=O)(=O)c2ccc3c(c2)C2C=CCC2C(c2ccc(C(=O)O)cc2)N3)c1 (stereo unspecified) | 32.7 | 72.4% (inactive)
19 | O=C(C1=C(O)C(=O)N(CCN2CCOCC2)C1c1ccc(Cl)cc1)c1cc2ccccc2o1 (stereo unspecified) | 37.3 | 82.6% (inactive)
20 | Cc1ccc(-c2nnc(Nc3ccc(O)cc3)c3ccccc23)cc1S(=O)(=O)NCCO | 41.1 | 91% (active)
21 | COC(=O)C1=CN(Cc2ccc(C)cc2)C=C(C(=O)OC)C1c1ccc(F)c(F)c1 | 36.2 | 80.2% (inactive)
22 | Cc1cc(N2C(=O)C(O)=C(C(=O)c3ccco3)C2c2cccc(Cl)c2)no1 (stereo unspecified) | 25.2 | 55.9% (inactive)
23 | O=c1[nH]c2cc3c(cc2cc1CN(Cc1ccccc1)Cc1nnnn1Cc1ccco1)OCCO3 | 35.1 | 77.6% (inactive)
24 | Cc1nn(Cc2cccc(C(=O)Nc3ccn(Cc4ccccc4F)n3)c2)c(C)c1[N+](=O)[O-] | 32.8 | 72.6% (inactive)
25 | CCn1cnc2c1c(=O)n(Cc1cccc([N+](=O)[O-])c1)c(=O)n2Cc1ccccc1 | 64.1 | 142% (active)
26 | COCCn1cnc2c1c(=O)n(Cc1cc(C(C)=O)ccc1OC)c(=O)n2Cc1ccccc1 | 39.8 | 88.2% (active)
27 | COc1ccc(-c2ccc(CCC(=O)O)n2CC(=O)Nc2ccccc2C)cc1 | 35.1 | 77.7% (inactive)
28 | Cc1ccc2cc(CN(Cc3ccccc3)Cc3nnnn3C3CCCC3)c(=O)[nH]c2c1 | 39.2 | 86.8% (active)
29 | COc1ccc(S(=O)(=O)N2CCCCC2)cc1NC(=O)C1CSC2(C)CCC(=O)N12 (stereo unspecified) | 40.2 | 89% (active)
30 | CC(OC(=O)CNC(=O)c1ccc(F)cc1)C(=O)Nc1ccc(S(=O)(=O)N2CCOCC2)cc1 (stereo unspecified) | 34.9 | 77.2% (inactive)
31 | CCOC(=O)N1CCN(C(=O)c2ccc(S(=O)(=O)c3ccc(C)cc3)c(NC(C)=O)c2)CC1 | 37.2 | 82.4% (inactive)
32 | Cc1cccc(NC(=O)CN2C(=O)/C(=C3\SC(=S)N(CC4CCCO4)C3=O)c3ccccc32)c1 (stereo unspecified) | 43.3 | 95.8% (active)
33 | O=C(CCCCCNC(=O)N1CCn2c1nc1ccccc12)N[C@@H](Cc1ccccc1)C(=O)O | 32.6 | 72.2% (inactive)
